Experimental data taken from PubChem BioAssay AID1903 (Southern Research Specialized Biocontainment Screening …, 2009).
The whole screen tested about 310,000 compounds, of which about 1,200 (0.39%) were called active. How the calls were made is not given here. Only a sample is shown. Entries with a potency or affinity are not part of this list.

Target: Large T antigen (Simian virus 40) (UniProt P03070)
Assay: TAg ATPase/helicase activity blockers – biochemical (AID 1903)
Conditions: SV40 large T antigen ATPase/helicase inhibition assay; at 20 µM; hits give high values

Chain of Large T antigen (Simian virus 40) (P03070 whole entry, looked up): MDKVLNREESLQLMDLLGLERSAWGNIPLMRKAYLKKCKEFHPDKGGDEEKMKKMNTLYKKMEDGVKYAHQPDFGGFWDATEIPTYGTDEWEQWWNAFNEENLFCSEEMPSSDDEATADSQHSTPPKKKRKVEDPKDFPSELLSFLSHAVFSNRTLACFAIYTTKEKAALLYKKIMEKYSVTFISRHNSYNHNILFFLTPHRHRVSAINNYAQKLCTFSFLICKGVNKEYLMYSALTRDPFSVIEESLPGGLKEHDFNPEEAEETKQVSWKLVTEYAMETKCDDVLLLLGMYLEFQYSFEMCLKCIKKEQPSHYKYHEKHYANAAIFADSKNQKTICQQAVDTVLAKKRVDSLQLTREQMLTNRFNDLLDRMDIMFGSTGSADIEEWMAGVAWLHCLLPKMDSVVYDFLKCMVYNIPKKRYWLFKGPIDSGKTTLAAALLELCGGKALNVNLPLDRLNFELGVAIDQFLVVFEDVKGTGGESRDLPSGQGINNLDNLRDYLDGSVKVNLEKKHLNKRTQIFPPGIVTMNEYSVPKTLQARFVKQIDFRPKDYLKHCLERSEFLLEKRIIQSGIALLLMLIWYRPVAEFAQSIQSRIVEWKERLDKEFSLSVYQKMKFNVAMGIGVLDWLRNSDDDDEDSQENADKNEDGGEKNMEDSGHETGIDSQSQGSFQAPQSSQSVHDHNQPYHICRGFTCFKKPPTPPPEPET

inhibition, inactive:
COc1cccc(C(=O)Nc2cc(OC)ccc2NC(=O)c2ccco2)c1 17.6%
Nc1ccc2c(c1)C(=O)C(=O)c1ccccc1-2 15.6%
NCCN=C1NS(=O)(=O)c2ccccc21 7.44%
CC(=O)Nc1ccc(S(=O)(=O)Nc2nc3ccccc3nc2Nc2ccc(S(N)(=O)=O)cc2)cc1 6.12%
CC(=O)Nc1ccc(S(=O)(=O)Nc2nc3ccccc3nc2Nc2ccccc2)cc1 1.54%
COc1ccc(Nc2nc3ccccc3nc2NS(=O)(=O)c2ccc(NC(C)=O)cc2)cc1 12.8%
CC(=O)Nc1ccc(Nc2nc3ccccc3nc2NS(=O)(=O)c2ccccc2)cc1 23.5%
Cn1c(=O)c(C(=O)c2ccc(S(C)(=O)=O)c(Cl)c2Cl)c(O)c2ccccc21 17%
Cn1cc(C(=O)NCCO)c(=O)c2ccccc21 -1.83%
O=C(CSc1nnc(-c2ccccc2)n1CC1CCCO1)N1CCCC1 (stereo not drawn) 12.8%
Cc1nnc2ccc(-c3cccc(NS(=O)(=O)c4ccccc4Cl)c3)nn12 10.3%
CSc1ccccc1N=Cc1nc(-c2ccccc2)oc1O 8.02%
Cc1cccc(NCC(=O)c2c(N)n(C)c(=O)n(C)c2=O)c1C 4.72%
COC(=O)CN1C(c2cccc(Cl)c2)=Nc2ccc(Cl)cc2C1c1ccccc1 (stereo not drawn) 7.04%
COc1cc(/C=N/n2c(C3CCCCC3)n[nH]c2=S)cc(OC)c1O 10.8%
COc1cc(/C=N/n2c(-c3cc(C)[nH]n3)n[nH]c2=S)cc(OC)c1O 24.5%
COc1ccc(/C=N/n2c(-c3n[nH]c4c3CCC4)n[nH]c2=S)cc1OC 23.9%
COc1cc(/C=N/n2c(C3CCCCC3)n[nH]c2=S)ccc1O 21%
COc1cccc(/C=N/n2c(SC)nnc2-c2ccccc2)c1O 26.3%
COc1cccc(/C=N/n2c(-c3cc(C)[nH]n3)n[nH]c2=S)c1OC 26.8%
COc1ccc(CCNC(=O)CN(C)S(=O)(=O)c2ccc(Br)s2)cc1OC -4.17%
Cc1c(Cc2ccccc2)c(=O)oc2c(C)c(OCc3nn[nH]n3)ccc12 11.2%
CCN1CCc2c(OCC(=O)Nc3ccc4c(c3)OCCO4)cccc2C1=O 1.06%
Cc1cc(C)c(S(=O)(=O)c2ccc(Cl)cc2)c(=O)[nH]1 7.48%
CCOc1ccc(-c2[nH]nc3c2C(c2ccc4c(c2)OCO4)C(C#N)=C(N)O3)cc1OC (stereo not drawn) 17%
O=C(CN(c1ccccc1Cl)S(=O)(=O)c1ccccc1)N/N=C/c1ccccc1C(=O)O 9.75%
CC(=O)N1CCN(CC(=O)Nc2sccc2C#N)CC1 4.43%
CCOc1ccccc1NC(=O)C1CC2CCCC(C1)C2=O (stereo not drawn) 14.6%
CCc1ccccc1NC(=O)Cn1c(=O)n(-c2ccc(CC(=O)NCC3CCCO3)cc2)c(=O)c2ccccc21 (stereo not drawn) 23.2%
CN(C)Cc1c(O)ccc2c(=O)c(-c3ccc(Cl)cc3)coc12 2.49%
O=c1cc(-c2ccc([N+](=O)[O-])cc2)c2ccc(O)cc2o1 9.32%
COc1ccc(-n2cnnc2SCCC#N)cc1 2.92%
CCOc1cc(CNc2ccc3c(c2)OCCO3)cc(Br)c1OCC(N)=O 32.4%
COc1cc(CNCCCN2CCOCC2)ccc1OCC(=O)NC(C)(C)C -1.04%
COc1cc(CNC(C)(C)C)ccc1OCC(=O)NC(C)(C)C 12.2%
COc1cc(CNc2ccc(N3CCOCC3)c(C(=O)O)c2)ccc1OCC(N)=O 14%
COc1cc(CNCCN2CCOCC2)ccc1OCC(=O)NC(C)(C)C 3.18%
CCOc1cc(CNc2ccc(N3CCCCC3)cc2)cc(Br)c1OCC(=O)NC(C)(C)C 19.5%
O=C(c1cc2ccccc2o1)n1nnc2ccccc21 3.13%
CC(C)(C)NS(=O)(=O)c1cc(C(=O)Nc2sccc2C#N)ccc1Cl 8.52%
COc1cc(NC(=O)C2CCCN(S(=O)(=O)c3ccc4c(c3)oc(=O)n4C)C2)cc(OC)c1 (stereo not drawn) 1.24%
O=C(O)CSCC(=O)N1CCN(c2nc3cc(Cl)ccc3s2)CC1 8.15%
C=CCNC(=O)c1ccccc1NS(=O)(=O)c1ccccc1 4.06%
CCN(CC)CCNC(=O)c1cn(-c2ccccc2)nc1-c1cccs1 12.7%
Nc1nc(-c2ccc(-n3nncc3-c3ccco3)cc2)cs1 13.1%
c1coc(-c2nc3ccccc3nc2-c2ccco2)c1 50.2%
c1coc(-c2nnc(-c3ccco3)nn2)c1 63.8%
c1ccc(-c2nc(-c3ccco3)cs2)nc1 23.7%
COc1ccc(-c2csc(-c3ccc(O)cc3)n2)cc1 21%
COc1ccc(-c2csc(C)n2)cc1 13.6%
Oc1ccccc1-c1csc(-c2ccccc2)n1 6.78%
Cc1nc(-c2ccccc2)cs1 12.6%
COc1ccc(-c2csc(C)n2)cc1Br 10.3%
COc1ccc(-c2csc(C)n2)cc1OC 2.09%
O=C1Nc2ccc(Br)cc2C1(O)c1ccc(F)cc1 (stereo not drawn) 5.56%
COc1ccc(F)cc1C(=O)C1CCCN(Cc2c(C)n(C)n(-c3ccccc3)c2=O)C1 (stereo not drawn) 25.2%
COc1ccc(C(=O)NC2CCCCC2)cc1S(=O)(=O)N1CCOCC1 1.05%
CC(OC(=O)c1cccc(Cl)c1)C(=O)NC1CCCCC1C (stereo not drawn) 27.1%
Nc1nnc(SCC(=O)N2CCCCC2)s1 -7.45%
COc1ccc(-n2nc3cc(C)c(N)cc3n2)cc1Cl -6.4%
O=C(CN(Cc1ccccc1)C(=O)c1csnn1)NCc1ccccc1 7.5%
Cc1nc2ccc(NC(=O)c3ccc(Cl)c([N+](=O)[O-])c3)cc2s1 6.3%
Cc1nc2ccc(NC(=O)c3ccc([N+](=O)[O-])cc3[N+](=O)[O-])cc2s1 8.68%
